Experiments:
Details in all cases: concentration: 10 µM; 24 h
HCC1569 [1] = experiment: cell number relative to DMSO (% of DMSO); higher = more cells (less growth inhibition / toxicity)
Procedure, shortened: (§1)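 Using 384-well plates with 800 cells per well in RPMI plus 10% FBS, HCC1569 and TDF cells were exposed to compounds at 10 µM, in triplicate, for 24 h at 37 °C. Imaging of six fields per well at ×10 followed H1.0 and DAPI staining. The reported quantity, H1.0 nuclear intensity or cell number, is a median of replicates given as percent of the plate control, and HCC1569 values were smoothed for positional effects.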

TDF [2] = experiment: as above
Procedure, shortened: as §1

TDF [3] = experiment: H1.0 immunofluorescence intensity relative to DMSO (% of DMSO); higher = stronger H1.0 induction, active = 120 or more
Procedure, shortened: as §1

HCC1569 [4] = experiment: H1.0 immunofluorescence intensity relative to DMSO (% of DMSO); higher = stronger H1.0 induction, active = 140 or more
Procedure, shortened: as §1
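For H1.0 immunofluorescence intensity relative to DMSO in this document: TDF is a line of transformed human dermal fibroblasts of mesenchymal origin.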
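For cell number relative to DMSO in this document: TDF denotes transformed human dermal fibroblasts of mesenchymal origin.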

Compound | cell number (HCC1569 [1]) | cell number (TDF [2]) | H1.0 immunofluorescence intensity (TDF [3]) | H1.0 immunofluorescence intensity (HCC1569 [4])
COC1=CC2C3Cc4ccc(OC)c(O)c4C2(CCN3C)CC1=O (stereo unspecified) [Sinomenine] | 101 | 95.5 | 94.1 (inactive) | 83.8 (inactive)
CN(C)C(=O)C(CCN1CCC(O)(c2ccc(Cl)cc2)CC1)(c1ccccc1)c1ccccc1.Cl [Loperamide hydrochloride] | 84.8 | 88.6 | 102 (inactive) | 122 (inactive)
CC(C)NP(=O)(NC(C)C)OP(=O)(NC(C)C)NC(C)C [Tetraisopropyl pyrophosphoramide] | 99.2 | 104 | 94.9 (inactive) | 105 (inactive)
CC1CC2CCC(O2)C(C)C(=O)OC(C)CC2CCC(O2)C(C)C(=O)OC(C)CC2CCC(O2)C(C)C(=O)OC(C)CC2CCC(O2)C(C)C(=O)O1 (stereo unspecified) [Nonactin] | 60.4 | 50.1 | 118 (inactive) | 148 (active)
CCCN1CCOC2c3cc(O)ccc3OCC21.Cl (racemic) | 104 | 91 | 88.1 (inactive) | 96.5 (inactive)
Cl.NCCc1c[nH]c2ccc(O)cc12 [Serotonin hydrochloride] | 102 | 118 | 90.1 (inactive) | 92.2 (inactive)
CN1C2CCC1CC(OC(=O)C(CO)c1ccccc1)C2.CN1C2CCC1CC(OC(=O)C(CO)c1ccccc1)C2.O.O=S(=O)(O)O (stereo unspecified) [Atropine sulfate] | 102 | – | 91.8 (inactive) | 85.2 (inactive)
Br.CN1C2CC(OC(=O)C(CO)c3ccccc3)CC1C(O)C2 (stereo unspecified) [Anisodamine] | 104 | 102 | 101 (inactive) | 94.6 (inactive)
CCCCCC=CCC=CCC=CCC=CCCCC(=O)NC(C)CO [(R)-Methandamide] | 107 | 98.1 | 100 (inactive) | 100 (inactive)
CC(C)(C)NCC(O)c1ccccc1Cl.Cl (stereo unspecified) [Tulobuterol hydrochloride] | 101 | 110 | 89.1 (inactive) | 96.4 (inactive)
CN[C@@H]1Cc2cccc3[nH]c(=O)n(c23)C1.O=C(O)C=CC(=O)O | 101 | 105 | 92.5 (inactive) | 89.2 (inactive)
O=C(O)c1nn(Cc2ccc(Cl)cc2Cl)c2ccccc12 [Lonidamine] | 107 | 96.2 | 94.3 (inactive) | 92.3 (inactive)
Br.NC1CCc2cc(O)c(O)cc2C1 (stereo unspecified) [6,7-ADTN hydrobromide] | 104 | 103 | 93.1 (inactive) | 92.4 (inactive)
COc1cccc(C2(O)CCCCC2CN(C)C)c1 (stereo unspecified) [Tramadol] | 100 | 97.7 | 99.3 (inactive) | 109 (inactive)
Clc1cnc(Oc2ccc(Oc3ncc(Cl)cc3Cl)cc2)c(Cl)c1 | 100 | 109 | 97.1 (inactive) | 99.2 (inactive)
COc1ccccc1N1CCNCC1.Cl [1-(2-Methoxyphenyl)piperazine hydrochloride] | 105 | 113 | 96.4 (inactive) | 98.8 (inactive)
CCC1CN2CCc3cc(OC)c(OC)cc3C2CC1CC1NCCc2cc(OC)c(OC)cc21.Cl.Cl (stereo unspecified) [Emetine dihydrochloride hydrate] | 57.5 | 20.6 | 114 (inactive) | 99 (inactive)
CCN1CC2(COC)CCC(OC)C34C5CC6(O)C(OC)CC(OC(C)=O)(C5C6C(=O)c5ccc(OC)cc5)C(C(OC)C23)C14 (stereo unspecified) [Bulleyaconotine A] | 99 | 103 | 103 (inactive) | 88.8 (inactive)
COc1ccc2c(c[n+](C)c3c4cc5c(cc4ccc23)OCO5)c1OC.[Cl-] [Chelerythrine chloride] | 55.4 | 0.93 | – | 157 (active)
CCN1CC2(C)CCC(OC)C34C2C(OC(C)=O)C2(OCOC25CC(OC)C2CC3(O)C5C2OC)C14 (stereo unspecified) [Deltaline] | 105 | 104 | 98.2 (inactive) | 96.9 (inactive)
COC(=O)C1(O)CC2OC1(C)n1c3ccccc3c3c4c(c5c6ccccc6n2c5c31)C(=O)NC4 (stereo unspecified) [K-252a, Nocardiopsis sp.] | 33.7 | 2.54 | – | 75.8 (inactive)
NC(Cn1ccc(=O)[nH]c1=O)C(=O)O (stereo not drawn) [S(-)-Willardiine] | 104 | 118 | 97.7 (inactive) | 97.6 (inactive)
CCn1cnc2c(Nc3cccc(Cl)c3)nc(NC3CCCCC3N)nc21.Cl (stereo unspecified) | 53 | 21.5 | 132 (active) | 101 (inactive)
Cc1ccc2c(c1)C1(CCN(CCc3nc(-c4ccccc4)oc3C)CC1)OC(=O)N2 | 85.9 | 91.1 | 107 (inactive) | 123 (inactive)
NC(=NN=Cc1ccc(-c2cccc([N+](=O)[O-])c2)o1)N[N+](=O)[O-] [ERK Inhibitor III] | 102 | 101 | 95.3 (inactive) | 102 (inactive)
C/C(Nc1ccccc1)=C1\C(=O)NC(Cc2ccccc2)C1=O (stereo unspecified) [(3E)-3-(1-anilinoethylidene)-5-benzyl-2,4-pyrrolidinedione] | 60.4 | 7.27 | 193 (active) | 148 (active)

From the supplement of paper PMC7156485
